Data from PubChem BioAssay (NCI).
Compounds without any hit were thinned out: in the full panel of roughly 79,000, 15% have a hit. Values without a mark were called inactive. The source made the active and inactive calls. Rule as the data show it: active = growth inhibition above about 70%; inactive = the rest.

assay: NCI Yeast Anticancer Drug Screen. Data for the mlh1 rad18 strain (AID 175); conditions: S. cerevisiae mlh1 rad18 strain growth inhibition; at 50.0 µM; stronger effect = higher value
In short: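 Steps: expose repair-defective yeast to compound; measure growth; express inhibition against vehicle-treated controls.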

Row | Compound | growth inhibition
1 | O=c1[nH]n(Cc2ccccn2)c2ccc([N+](=O)[O-])cc12 | -14.2%
2 | CCOC(=O)CCCCCCC(=O)OCC | 23.4%
3 | O=C(O)CCC(=O)c1ccc2c3c1CCCC3CC2 (stereo not given) | 70.7% (active)
4 | CCc1ccc(OC(C)=O)cc1 | 15.6%
5 | Cc1ccc(/C(O)=C/C(=O)C(=O)NN=C(c2ccccc2)c2ccccc2)cc1 | -1.85%
6 | CCCc1c(O)c(=O)c2c(OC)cc(OC)c3c4c(OC)cc(OC)c5c(=O)c(O)c(CCC)c(c1c23)c54 | 89% (active)
7 | COc1ccc(C(O)Cc2ccccc2)cc1 (stereo not given) | -6.4%
8 | O=C(CC12C3C4C1C1C2C3C41CC(=O)NO)NO (stereo not given) | -10.9%
9 | Cc1ccc(S(=O)(=O)C2=c3nc4ccccc4cc3=C3C(=O)c4ccccc4C(=O)C32)cc1 (stereo not given) | -3.7%
10 | Oc1ccc(Cl)cc1-c1cc(-c2ccccc2)nc(=S)[nH]1 | -3.6%
11 | c1ccc(-c2cc(-c3cc(-c4ccccc4)n(-c4ccccc4)n3)nn2-c2ccccc2)cc1 | -38.3%
12 | CC1=C(C(=O)Nc2ccccc2C)C(c2ccccc2)C(C(=O)Nc2ccccc2C)=C(C)N1 | 7.1%
13 | O=C(/C=C/c1ccccc1)NC(=S)Nc1ccc(F)c([N+](=O)[O-])c1 | 12.2%
14 | NCCSSCCCCSSCCN | -1.9%
15 | Cc1c(-c2nc(N)nc(C3CC3)c2C)nc(N)nc1C1CC1 | -7.35%
16 | O=C1NC(N2CCCC(CO)C2)=N/C1=C\c1ccc(Cl)cc1 (stereo not given) | -19.1%
17 | CC(C)C(=O)C(F)(F)F | -2.3%
18 | COc1cc2c(cc1OC)-c1cc3cc(OC)c(OC)cc3c(C)[n+]1CC2 (tested in a mixture with another compound) | -66.8%
19 | O=C1NC(N2CCCCC2)=N/C1=C\c1ccco1 | -33.8%
20 | Cc1ccc(/C=C/c2ccc3ccccc3c2)cc1 | -3.85%

Row | Compound | growth inhibition
21 | CCCCCCCC/C=C/CCCCCCCC(=O)O | -50.9%
22 | CC(=O)Nc1ccc(O)c(C(=O)O)c1 | -24.4%
23 | CCCCCCCCCCN=C(N)CSSCC(N)=NCCCCCCCCCC | 97.4% (active)
24 | O=[N+]([O-])c1ccccc1OC1OC(CO)C(O)C(O)C1O (stereo not given) | 7.2%
25 | Cc1ccc(S(=O)(=O)NNC(=O)c2cccnc2)cc1 | 4.8%
26 | COC1C=C(Br)C(=O)C(C)O1 (stereo not given) | -1.8%
27 | O=C(Nc1ccc(NC(=O)Nc2cc(C(F)(F)F)ccc2Oc2ccc(Cl)c(Cl)c2)cc1)Nc1cc(C(F)(F)F)ccc1Oc1ccc(Cl)c(Cl)c1 | -19.7%
28 | Clc1cccc[n+]1CCc1ccccc1 | 44%
29 | O=C(O)C12C3CCC(CC3)C1(C(=O)O)C1CCC2C1 (stereo not given) | -1.2%
30 | CN(C)CC(CN(C)C)C(=O)C(C)(C)C | 13.8%
31 | Cc1ccc(NC(=O)c2cc3cc(N=Nc4ccc(Br)cc4)ccc3oc2=O)cc1 | 15.8%
32 | O=C(NC(=S)Nc1cccc(Cl)c1)c1ccccc1 | 12.4%
33 | Oc1ccc(-c2csc(Nc3ccccn3)n2)cc1O | 98.8% (active)
34 | CS(=O)(=O)N(CCC#N)c1ccc(C=O)cc1 | 7%
35 | N#CC1(C#N)CC1c1ccccc1 (stereo not given) | 29.3%
36 | c1ccc(N=C2N=c3ccccc3=C2c2c(Nc3ccccc3)[nH]c3ccccc23)cc1 | 17.6%
37 | COC(=O)CN(CC(=O)OC)C(C)=O | 0.6%
38 | CCCCC(=O)c1cc2ccccc2c2ccccc12 | 6.3%
39 | Cc1ccc(S(=O)(=O)NC2C(=O)c3ccccc3C(=O)C2n2ccnc2)cc1 (stereo not given) | -21.5%
40 | Cc1cn(CC(O)c2cc3ccccc3[nH]2)c(=O)[nH]c1=O (stereo not given) | 7.15%
